# Screening data (PubChem BioAssay)
# DT40 TDP1 CPT: DT40-hTDP1 cell growth loss with CPT; chicken DT40 Tdp1-/-;hTDP1 cells + 20 nM CPT, ATP luminescence, 48 h; Potency, µM (highest dose often 46.2 µM), actives largely listed as inhibitors; 420,000 tested, 12% active; further: nearly all actives have a fitted effect of over 55% in size
#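 Chicken DT40 Tdp1-/- cells stably complemented with human TDP1 were seeded at 400 cells/well in medium containing 20 nM camptothecin, exposed to pin-transferred compounds, and grown at 37 °C for at least 48 hr. Viability was read as ATP luminescence.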
# IL-1B inflam inh: blocks inflammasome-driven IL-1 beta release; THP-1 LPS/ATP IL-1B secretion, AlphaLISA, 16 h; stronger effect = lower value; activity change, % at 57.5 µM; 360,000 tested, 4.7% active; AID 743279; in the data active means activity change below about -50%; inconclusive means mostly about -30% to -49%
#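 Secreted IL-1B measured by AlphaLISA bead assay after 16 h compound exposure of THP-1 cells; compounds (final up to 57.5 uM) added 1 h before LPS (250 ng/mL) and ATP (1.25 mM) stimulation; lower signal means less secretion.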
# HT1080-NT tox: kills 2HG-producing HT-1080-NT fibrosarcoma cells; HT-1080-NT fibrosarcoma viability, CellTiter-Glo ATP luminescence, 48 h; 360,000 tested, 1.6% active; Potency, µM (titrated, usually from 46.1 µM), hits mostly cytotoxic;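 further: NT is the 2HG producing partner of a matched IDH1 knockdown line; nearly all actives have a fitted effect of over 55% in size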
#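 Fibrosarcoma NT cells, 750 per well in 5% FBS RPMI, were exposed to compound for 48 hours. Viability: CellTiter-Glo luminescence.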
# TDP1 cell noCPT: qHTS for Inhibitors of human tyrosyl-DNA phosphodiesterase 1 (TDP1): qHTS in cells in absence of CPT. DT40 Tdp1-/- hTDP1 cells, no CPT, ATP luminescence, 48 h. Potency, µM (series often up to 46.2 µM), hits mostly inhibitors. 420,000 tested, 15% active; further: nearly all actives have a fitted effect of over 55% in size
#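 A cellular qHTS used chicken DT40 cells lacking endogenous Tdp1 but carrying stably transfected human TDP1. Compounds were applied without camptothecin, and cell growth kinetics were judged by ATP-dependent luminescence after ≥48 hr.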
# HT1080 IDH1KD tx: HT-1080 IDH1 knockdown cell toxicity (counter line). HT-1080 IDH1 knockdown viability, ATP luminescence, 48 h. Potency, µM (titrated, usually from 46.1 µM), actives largely listed as cytotoxic. 360,000 tested, 2% active
#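 % activity derives from luminescence (CellTiter-Glo), normalised to DMSO and no-cell wells. HT-1080-IDH1KD cells, 750/well, had 48 h compound exposure at 37 °C.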
# Hits are given with their value; - = inactive; ? = inconclusive; . = no result given; ! = not active in a repeat. Rows were chosen to be rich in hits. Some 19% of all compounds tested hit in one or more screens of this group. Unless noted, the call rests on the fitted dose curve; in most records, active means well fitted curve in the direction sought with a large enough effect; inconclusive means small, poorly fitted or top-dose-only effect, or another doubt; inactive means no such curve, though single readings can be large; an effect the other way counts as inactive or inconclusive.
SMILES,DT40 TDP1 CPT,IL-1B inflam inh,HT1080-NT tox,TDP1 cell noCPT,HT1080 IDH1KD tx
Cc1cccc(N(C)C(=S)Oc2ccc3c(c2)CCC3)c1,-,.,.,?,.
c1cnc(N2CC[C@@]3(CCCNC3)C2)nc1,?,.,.,-,.
Clc1ccc(N2CC2c2ccncc2)cc1 (stereo not drawn),?,-,-,?,-
COc1cccc(-c2nn(Cc3ccccc3)cc2C(=O)O)c1,-,-,-,-,-
O=C(c1ccc(-c2ccccc2)cc1)C1CCCN(Cc2ccn[nH]2)C1 (stereo not drawn),?,-,-,?,-
Cc1ccccc1Cn1cccc(C(=O)Nc2nc3ccccc3s2)c1=O,16.4µM,.,.,16.4µM,.
Cc1cscn1,-,-,-,?,-
CC(=O)O[C@H]1C[C@H](O[C@H]2[C@@H](O)C[C@H](O[C@H]3[C@@H](O)C[C@H](OC4CC[C@@]5(C)[C@H](CC[C@@H]6[C@@H]5CC[C@]5(C)[C@@H](C7=CC(=O)OC7)CC[C@]65O)C4)O[C@@H]3C)O[C@@H]2C)O[C@H](C)[C@H]1O[C@@H]1O[C@H](CO)[C@@H](O)[C@H](O)[C@H]1O (stereo partly drawn),0.34µM,.,.,0.3µM,.
COc1ccc(CCNc2nccn(-c3ccc(C)c(C)c3)c2=O)cc1OC,14.6µM,.,.,13µM,.
C=C(C)[C@@H]1[C@H]2OC(=O)[C@H]1[C@]1(O)C[C@H]3O[C@]34C(=O)O[C@H]2[C@]14C,-,-,-,-,-
COc1ccc(C(CNC(=O)Cc2ccc(Cl)c(Cl)c2)N2CCCCC2)cc1 (stereo not drawn),?,-,-,?,-
Cc1cc(C)nc(N2Cc3ccccc3C2=N)n1,?,-,-,23.1µM,-
COC(=O)C1=C(c2ccc3ccccc3c2)C[C@@H]2CC[C@H]1N2C(=O)NC1CCCCC1,?,-,-,16µM,-
O[C@@H]1CCCN2CCc3c([nH]c4ccccc34)[C@H]12,14.6µM,-,-,?,-
O=C(COc1ccccc1F)N1CCN(Cc2cc(=O)n3nc(-c4ccccc4Cl)sc3n2)CC1,?,.,.,14.6µM,.
CN1CCC2(O)OCCCC2C1 (stereo not drawn),-,-,-,-,-
CCC(=O)Nc1ccccc1,-,-,-,-,-
CN(C(=O)Oc1ccc(C(=O)c2ccc(Cl)cc2)cc1)c1ccccc1,23µM,-,-,16µM,-
COC(=O)C1=C(c2ccc3ccccc3c2)C[C@@H]2CC[C@H]1N2C(=O)NC1CC1,15µM,-,-,9.2µM,-
COc1cc([C@@H]2c3cc4c(cc3[C@H](OC(C)=O)[C@H]3COC(=O)[C@@H]23)OCO4)cc(OC)c1OC,1.1µM,.,.,1.1µM,.
ClCCN(CCCl)c1ccc(C=Nc2ccncc2)cc1,?,.,.,11.2µM,.
O=c1c2ccccc2nc(/C=C/c2ccc3c(c2)OCO3)n1-c1ccccc1,?,-,-,23.1µM,-
CN(C)C1C(=O)C(C(N)=O)=C(O)C2(O)C(=O)C3=C(O)c4c(O)cccc4C(C)(O)C3C(O)C12 (stereo not drawn),10.3µM,-,-,7.31µM,-
O=C1CC(N2CCC(n3c(=O)[nH]c4ccccc43)CC2)C(=O)N1c1ccc(F)cc1 (stereo not drawn),-,-,-,-,-
O=C1NC(=S)N(c2ccc(Cl)cc2)C(=O)/C1=C/N1CCN(C(=O)c2ccco2)CC1,-,-,-,-,-
SMILES,DT40 TDP1 CPT,IL-1B inflam inh,HT1080-NT tox,TDP1 cell noCPT,HT1080 IDH1KD tx
COc1ccc(-n2c(/C=C/c3ccc(O)c(O)c3)nc3ccccc3c2=O)cc1,?,?,-,18.4µM,-
O=[N+]([O-])c1ccc(N2CCCC2)c(F)c1Br,13µM,-,-,23.1µM,-
Cc1cccc(CN2CCc3nc(N4CCN(c5ccccn5)CC4)ncc3C2)c1,14.6µM,.,.,10.3µM,.
COC(=O)c1c(N)n(Cc2ccc(OC)cc2)c2nc3ccccc3nc12,?,-,-,16.4µM,-
CO[C@H]1C=CCCC=CC(=O)O[C@H]([C@H](C)C(=O)CCCC2CC(=O)NC(=O)C2)C(C)=C[C@@H](C)[C@@H]1O,16µM,-,-,6.5µM,-
CCC(=Nc1ccc(Cc2ccncc2)cc1)c1c(O)n(C)c(=O)n(C)c1=O,5.01µM!,-,-,5.01µM,-
COc1ccc(C(=O)CN2CCCCC2)cc1,-,-,-,-,-
CNC(=O)Oc1ccc(-c2cn3cc(C)ccc3n2)cc1,?,?,-,11.6µM,-
C/C(=N\NC(=O)c1ccccc1O)c1c(O)n(Cc2ccccc2)c(=O)[nH]c1=O,-,-,-,-,-
COC(=O)c1c(OCc2cccnc2)cc(=O)n2c1CCN(Cc1cc3c(cc1Cl)OCO3)CC2,?,.,.,18µM,.
C[n+]1c2ccccc2nc2ccc(NCCO)cc21,18µM,-,-,10µM,-
O=C1Nc2cc(Cl)c(Cl)cc2N2CCNC[C@H]12,-,.,.,?,.
Oc1ccc(O)c2c1C1(Cl)C(Cl)=C(Cl)C2(Cl)C1(Cl)Cl,23.1µM,-60.7,?,16.4µM,23.1µM
CNC(=O)NC(O)C(Cl)(Cl)Cl (stereo not drawn),-,-,-,-,-
